Experimental data reported in PubChem BioAssay (NCI).
The panel holds about 79,000 compounds, 15% with a hit somewhere; the sample as a whole holds those more often. Active and inactive are the calls of the source. Rule as the data show it: active = growth inhibition above about 70%; inactive = the rest.

Columns and labels:
[1] = NCI Yeast Anticancer Drug Screen. Data for the rad50 strain (AID 155);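 also: 0% = growth of vehicle-only cultures of the same strain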; conditions: S. cerevisiae rad50 strain growth inhibition; at 50.0 µM; hits give high values
Method in brief: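 Vehicle-treated cultures provide the reference for the growth inhibition reported for compound-exposed, repair-deficient yeast.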

[2] = NCI Yeast Anticancer Drug Screen. Data for the mec2-1 strain (AID 157); conditions: S. cerevisiae mec2-1 strain, at 50.0 µM, hits give high values
Method in brief: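 Using mec2-1 yeast: add compound, measure growth, express inhibition versus vehicle-treated cultures.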

[3] = NCI Yeast Anticancer Drug Screen. Data for the sgs1 mgt1 strain (AID 161);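 also: 0% = growth of cultures given vehicle only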; conditions: S. cerevisiae sgs1 mgt1 strain, at 50.0 µM, hits give high values
Method in brief: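 Compounds are added to genetically altered yeast, and growth is compared with cultures given vehicle alone to give percent inhibition.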

[4] = NCI Yeast Anticancer Drug Screen. Data for the cln2 rad14 strain (AID 165);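 also: 0% = growth equal to vehicle treated cultures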; conditions: S. cerevisiae cln2 rad14 strain, at 50.0 µM, hits give high values
Method in brief: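 Yeast strain cln2 rad14, bearing defects in cell cycle control and DNA repair, serves as the test system; values reflect growth inhibition compared with vehicle.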

[5] = NCI Yeast Anticancer Drug Screen. Data for the bub3 strain (AID 167); conditions: S. cerevisiae bub3 mutant strain, at 50.0 µM, hits give high values
Method in brief: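 Mutant yeast screening strain plus compound; vehicle-treated cultures serve as the 0% inhibition reference.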

[6] = NCI Yeast Anticancer Drug Screen. Data for the mlh1 rad18 strain (AID 175); conditions: S. cerevisiae mlh1 rad18 strain growth inhibition; at 50.0 µM; hits give high values
Method in brief: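 Steps: expose repair-defective yeast to compound; measure growth; express inhibition against vehicle-treated controls.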

Measured: growth inhibition

CCC(=S)Nc1ccc(Cl)cc1
inactive: [1] -1.9% | [2] -44.6% | [3] -34.5% | [4] -21.2% | [5] -36.9% | [6] -35.4%

CNc1ccc(/C=C/c2ccnc3ccccc23)cc1
inactive: [1] 31.2% | [2] 46.2% | [3] 68.3% | [4] 27.6% | [5] 42.1% | [6] 49.8%

CCCCCCO[Si](OCCCCCC)(OCCCCCC)OCCCCCC
inactive: [1] -35.1% | [2] -32.4% | [3] -10.8% | [4] 17.4% | [5] -17.8% | [6] -17.4%

S=C1SCN(c2ccc(Br)cc2)CN1c1ccc2[nH]c(=S)sc2c1
inactive: [1] 10.6% | [2] 15.3% | [3] 26.1% | [4] 0.45% | [5] 12.1% | [6] 5.65%

CC(=O)OCC(=O)C1(O)C(C)CC2C3CCC4CC(=O)CCC4(C)C3=CCC21C (stereo unspecified)
inactive: [1] 43.1% | [2] -16.6% | [3] 0.65% | [4] -2.95% | [5] 26.1% | [6] 23.8%

CC1CCC2(C)OC1OC2CN (stereo unspecified)
inactive: [1] 1.15% | [2] 2.85% | [3] -2.2% | [4] -0.55% | [5] 0.3% | [6] -4.65%

COc1ccc(Nc2cccc(Cl)c2)cc1
active: [1] 97% | [2] 98.2% | [3] 96.5% | [4] 95.9% | [5] 95.6% | [6] 97.8%

Cc1ccc2nc(-c3ccc(-c4nc5ccc(C)cc5o4)c(O)c3)oc2c1
inactive: [1] -36.3% | [2] -14.4% | [3] -27.1% | [4] 2.95% | [5] -17.2% | [6] -24.8%

O=C1c2ccccc2C(=O)N1/N=C/c1ccc([N+](=O)[O-])cc1
inactive: [1] -4.4% | [2] -17% | [3] -16.3% | [4] -11.5% | [5] -13.9% | [6] -22.5%

CCC(CC)C(=O)OCCCC1CCCO1 (stereo unspecified)
inactive: [1] 12.9% | [2] 2.9% | [3] 7.9% | [4] -3.25% | [5] -3.95% | [6] 0.6%

COC(=O)C(=O)C(C(C)=O)C(=O)C(=O)Nc1ccc(C)cc1C (stereo unspecified)
inactive: [1] 19.1% | [2] 14.1% | [3] 1.95% | [4] 15.2% | [5] 26.1% | [6] 17.9%

O=C1/C(=C\c2ccc(O)cc2)CCC/C1=C/c1ccc(Cl)c(Cl)c1
inactive: [1] -0.5% | [2] 27.4% | [3] 7.15% | [4] 35.5% | [5] -4.85% | [6] 24.6%

C=CCc1ccc(OC(=O)Nc2ccc(S(=O)(=O)CC)cc2)c(OC)c1
inactive: [1] 1.65% | [2] -12.8% | [3] -26.4% | [4] -19.9% | [5] -14.2% | [6] -10.3%

CC(C)=C1C(=O)C[C@@]2(C)C[C@H]3OC3(C)CC/C=C(/C)CCC12 (stereo partly specified)
inactive: [1] 14.9% | [2] 11.7% | [3] 19.8% | [4] 12.9% | [5] 30.2% | [6] -62.5%

CC(C)(CO)NC(=O)c1ccccc1Br
inactive: [1] -31.9% | [2] -11.7% | [3] -8.6% | [4] 1.55% | [5] -13.9% | [6] 7.8%

O=C(O)c1ccc2c(c1)S(=O)(=O)NC2=O
inactive: [1] 1.15% | [2] 10.2% | [3] 13% | [4] -26.1% | [5] 12.1% | [6] -8%

CCOC(=O)C1=CN(C)C=C(Br)C1C#N (stereo unspecified)
inactive: [1] -2.2% | [2] 10.1% | [3] 4.55% | [4] 6.45% | [5] 8.1% | [6] -4.75%

COc1ccccc1NC(=O)/C(=C/C1CC(=O)NC1=S)C(C)=O (stereo unspecified)
inactive: [1] -18.6% | [2] -9.4% | [3] -18.6% | [4] 15.5% | [5] 12% | [6] -7.4%

Cc1c(C)c(O)c(SC(CC(=O)O)C(=O)O)c(C)c1O (stereo unspecified)
inactive: [1] 14.8% | [2] 37.8% | [3] 41.1% | [4] 1.65% | [5] 21.7% | [6] 44.1%

CCCCCC(=O)OC
inactive: [1] 4.75% | [2] -8.15% | [3] -28.4% | [4] -17.1% | [5] -11.2% | [6] 10.8%

N#Cc1c(C#N)c(-c2ccccc2)n(-c2ccccc2)c1N
inactive: [1] 10.7% | [2] 12% | [3] -29.7% | [4] -12.8% | [5] -11.2% | [6] -22.1%

CCOc1ccc(C(=O)OCCCl)cc1
inactive: [1] 9.85% | [2] 0.75% | [3] -3.1% | [4] 5.25% | [5] 6.75% | [6] 10.6%

Cc1ccc(NC(=S)N(CCC#N)C2CCCCC2)cc1
inactive: [1] -7.6% | [2] -10.1% | [3] 16.2% | [4] 6.95% | [5] 6.3% | [6] 0.85%

O=C(CC1(O)C(=O)Nc2ccccc21)c1ccc(O)cc1O (stereo unspecified)
inactive: [1] 13.2% | [2] 15.4% | [3] 12.1% | [4] 26.4% | [5] 14.3% | [6] 18.6%

O=C(O)C1=NN(c2cc(Cl)c(S(=O)(=O)O)cc2Cl)C(=O)C1
inactive: [1] -33.2% | [2] -45.1% | [3] -14.1% | [4] 6.1% | [5] -5.85% | [6] -32.9%

CCCC(=O)NC(NC1CCCCC1)(C(=O)OCC)C(F)(F)F (stereo unspecified)
inactive: [1] -17.3% | [2] -0.15% | [3] -15.6% | [4] 18.4% | [5] -7.25% | [6] -45.1%

CNSC1CCC2(C)C(=CCC3C2CCC2(C)C(C(C)CCCC(C)C)CCC32)C1 (stereo unspecified)
inactive: [1] -1.3% | [2] 1.7% | [3] -9.6% | [4] -5.05% | [5] -3% | [6] 10%

CC1=NN(c2ccccc2)C(=O)/C1=C(\[O-])c1ccccc1.CC1=NN(c2ccccc2)C(=O)/C1=C(\[O-])c1ccccc1.CC1=NN(c2ccccc2)C(=O)/C1=C(\[O-])c1ccccc1.[Fe+3]
inactive: [1] 1.8% | [2] -5.75% | [3] -15.1% | [4] -16.7% | [5] -2.9% | [6] 4.45%

NCCNc1nc(NCCN)nc(N(CCN)CCN)n1
inactive: [1] 4.85% | [2] -4.9% | [3] 7.6% | [4] 9% | [5] -17.3% | [6] 4.05%

CC(=O)NC(C)c1ccc(N=NN2CCCC2)cc1 (stereo unspecified)
inactive: [1] 19.6% | [2] -6% | [3] 20% | [4] 19.9% | [5] 25.3% | [6] -30.5%

COc1ccc(C2=NOC3COC4C=CC=CC4OCC23)cc1 (stereo unspecified)
inactive: [1] -11.4% | [2] -22.1% | [3] -13.6% | [4] -17.9% | [5] -19.4% | [6] -18.6%

CCC1(C)C(=O)SC(=S)N1C (stereo unspecified)
inactive: [1] 4.4% | [2] -0.2% | [3] -4.9% | [4] -8.4% | [5] -0.7% | [6] 5.6%

OCC(O)CNc1ncnc2ccccc12 (stereo unspecified)
inactive: [1] -1.65% | [2] -11.8% | [3] 3.4% | [4] -26.4% | [5] 1.7% | [6] 10.2%

CN(C)c1ccc([Si](c2ccc(N(C)C)cc2)c2ccc(N(C)C)cc2)cc1
inactive: [1] -18.5% | [2] 3.65% | [3] -19.1% | [4] -28.8% | [5] -1.1% | [6] 23.4%

CC1(C)OC2COC3(COC(C)(C)O3)C(O)C2O1 (stereo unspecified)
inactive: [1] -9.05% | [2] 0.2% | [3] 4.15% | [4] -3.7% | [5] -6.2% | [6] -24.8%

Cc1ccc(S(=O)(=O)N(C)C)cc1NC1=NCCO1
inactive: [1] -2.55% | [2] 5.75% | [3] 7.85% | [4] -40.4% | [5] -1% | [6] -2.6%
